Measurements from ChEMBL document CHEMBL3433997, “St. Jude Leishmania screening dataset” (2016).

Biological target: Solute carrier family 2, facilitated glucose transporter member 1 (Homo sapiens) (UniProt P11166)
Test: ST_JUDE_LEISH: Cytotoxicity at 2uM final concentration against transgenic Leishmania Mexicana promastigotes LmGLUT1 that are glucose transport deficient and complemented with the human glucose transporter GLUT1. Activity is measured by DNA content using SYBR green in vitro
Format: functional

Chain of Solute carrier family 2, facilitated glucose transporter member 1 (Homo sapiens) (P11166 whole entry): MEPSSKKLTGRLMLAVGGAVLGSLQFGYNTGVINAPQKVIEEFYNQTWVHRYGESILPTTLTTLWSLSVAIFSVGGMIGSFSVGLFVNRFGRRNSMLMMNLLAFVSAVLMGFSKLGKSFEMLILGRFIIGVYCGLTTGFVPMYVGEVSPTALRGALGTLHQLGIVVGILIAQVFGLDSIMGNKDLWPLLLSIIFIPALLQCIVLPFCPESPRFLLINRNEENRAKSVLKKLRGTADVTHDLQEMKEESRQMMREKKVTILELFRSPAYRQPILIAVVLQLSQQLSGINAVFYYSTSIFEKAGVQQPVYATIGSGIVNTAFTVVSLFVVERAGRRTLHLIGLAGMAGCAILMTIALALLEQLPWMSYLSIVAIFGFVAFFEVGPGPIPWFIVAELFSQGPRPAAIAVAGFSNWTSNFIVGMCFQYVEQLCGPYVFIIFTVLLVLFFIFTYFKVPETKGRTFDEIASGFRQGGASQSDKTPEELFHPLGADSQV

Compared with `COc1ccc2ncc(F)c(CCN3CC[C@@H](CNCc4ccc5c(c4C)OCCO5)C3)c2n1`, `COc1ccc2nccc([C@@H](O)CN3CCC(NCc4cc5oc(=O)[nH]c5cc4Cl)CC3)c2c1` is lower in inhibition: 27.8% for the first, -1.1% for the second.

First: c1ccc(-c2n[nH]cc2Nc2ccnc3ccccc23)nc1
Second: Nc1cc(-c2ccc3ccccc3c2)nc2ccccc12
The inhibition of the first is lower: 5.35% for the first, 31.2% for the second.

First: CCOc1cc(Cc2cnc(N)nc2N)ccc1OC
Second: C=CCc1cc(Cc2cnc(N)nc2N)cc(CCC)c1OC
The inhibition of the first is lower: 0.52% for the first, 15.3% for the second.

Going from `O=C(Nc1cccc(OC2CCN(Cc3ccccc3)CC2)c1)c1ccc(Cl)c(Cl)c1` to `O=C(Nc1cccc(C(F)(F)F)c1)c1cccc(S(=O)(=O)NCC2CCCN(Cc3ccccc3)C2)c1` (stereo not given), the inhibition falls from 3.35% to 1.71%.

Compared with `CCCC(C)Nc1nc(C)cc(N[C@@H](Cc2ccccc2)C(=O)Nc2ccccc2)n1` (stereo not given in full), `CC[C@H](NC(=O)c1c(CC2CCN(CC(C)=O)CC2)c(-c2ccccc2)nc2ccccc12)c1ccccc1` is lower in inhibition: 2.98% for the first, 2.8% for the second.

Going from `c1ccc(Oc2ccc(Nc3ccnc4cc(-c5cccc(CNCCN6CCOCC6)c5)ccc34)cc2)cc1` to `COc1ccc2nc(-c3ccccc3)cc(NCCCNc3cc(-c4ccccc4)nc4ccc(OC)cc34)c2c1`, the inhibition rises from -0.34% to 3.06%.

Compared with `CCN(CCCN1CCCCC1)c1cc(C)nc(Nc2ccc(C)c(F)c2)n1`, `CCCCCCN1CCCN(Cc2cccc(C(=O)Nc3ccc(C(C)(C)C)cc3)c2)CC1` is lower in inhibition: 5.07% for the first, 1.39% for the second.

Compared with `Cc1ccc(C(=O)NC2C(=O)NC2c2ccccc2)c(C)c1` (stereo not given), `O=C(NC(=O)c1ccccc1)NC1CCN(c2ccnc3cc(Cl)ccc23)C1` (stereo not given) is lower in inhibition: 3.72% for the first, -0.37% for the second.

Going from `O=C(/C=C/c1ccc(Cl)c(Cl)c1)NCCCCCN1CCC(NC(=O)Nc2ccc(Cl)c(Cl)c2)CC1` to `O=C(C1CCN(C(c2ccccc2)c2ccc(Cl)c(Cl)c2)CC1)N1CC=CC1` (stereo not given), the inhibition falls from 1.02% to 0.54%.

Compared with `CCS(=O)(=O)c1ccc(/C(=N/OC)c2ccc[nH]2)cc1`, `CCCN(CCC)S(=O)(=O)c1ccc(C(=O)N2CCC(C(=O)OCC)CC2)cc1` is higher in inhibition: 0.36% for the first, 6.42% for the second.

Going from `CCc1cn2c3c(cc(C(=O)N[C@@H](Cc4ccccc4)[C@H](O)CNC(C)(C)CCCC(C)C)cc13)N(C)S(=O)(=O)C2` to `CCn1ccc2c(N3CCCCS3(=O)=O)cc(C(=O)N[C@@H](Cc3ccccc3)[C@H](O)CNC(C)(C)c3cccc(C(F)(F)F)c3)cc21`, the inhibition falls from 2.45% to 0.44%.

First: CN(C)CCN(C)Cc1ccc(-c2ccc(NC(=O)c3ccc(Cl)cc3)cc2)cc1
Second: O=C(Nc1ccc(-c2ccc(-c3nc4ccccc4[nH]3)cc2)cc1)Nc1ccc(Cl)c(Cl)c1
The inhibition of the first is higher: 21.2% for the first, 3.78% for the second.

Going from `CC(CNCc1cn(Cc2cc(Br)cc(Br)c2)c2ccccc12)CNc1cc(=O)c2ccccc2[nH]1` (stereo not given) to `Cn1cnc(CCNC(=O)c2ccc(-c3cccc(-c4nc5ccccc5[nH]4)c3)cc2)c1`, the inhibition rises from 0.59% to 0.8%.

First: Cc1c(C(=O)C2CC2CN2CCC(N3CCCCC3)CC2)sc2ccccc12 (stereo not given)
Second: O=C(CNCC1CCCCC1)Nc1cc(C(F)(F)F)ccc1Cl
The inhibition of the first is higher: 2.43% for the first, 1.93% for the second.

Compared with `O=c1[nH]ccc2nc(N[C@@H]3CCCNC3)nc(Nc3ccc(S(=O)(=O)N4CCOCC4)cc3)c12`, `CN(Cc1cc(C(F)(F)F)cc(C(F)(F)F)c1)C(=O)C(Cc1ccc(F)cc1)C1CCCNC1` (stereo not given) is higher in inhibition: 0.92% for the first, 6.71% for the second.

First: COc1ccc2nccc([C@@H](O)CN3CCC(NCCOc4cc(F)cc(F)c4)CC3)c2c1
Second: CCCCCCNc1cc(C)nc2ccc(OC)cc12
The inhibition of the first is lower: 9.84% for the first, 11.1% for the second.

First: CCN(Cc1cccc2ccccc12)c1ccc2nc(N)nc(N)c2c1
Second: COc1ccc(Cn2ccc3c4c(N)nc(N)nc4ccc32)cc1
The inhibition of the first is lower: 97.2% for the first, 97.9% for the second.

First: Cc1c(C(=O)Nc2cc(Sc3ccc(F)cc3)cc([N+](=O)[O-])c2)sc2ncn(Cc3cccc(F)c3)c(=O)c12
Second: CCNC(C)(C)CN(Cc1ccc(-c2ccc(C(F)(F)F)cc2)cc1)C(=O)Cn1c(CCc2cccc(F)c2F)nc(=O)c2ccccc21
The inhibition of the first is lower: 3.77% for the first, 3.91% for the second.

First: C=CCOc1ccc(C2C(C(=O)OC)=C(C)NC3=C2C(=O)c2ccccc23)cc1OC (stereo not given)
Second: CCCC(C)NC(=O)[C@H](CC1CCCCC1)NC(=O)c1ccc(O)c(-c2ccc(OC)cc2)c1 (stereo not given in full)
The inhibition of the first is lower: -0.61% for the first, 2.7% for the second.

Going from `CCc1c(CCNCC/C=C/CCNCCc2ccc(OC)c(OC)c2CC)ccc(OC)c1OC` to `CC1(C)N=C(N)N=C(NOCc2ccc(Cl)c(Cl)c2)N1`, the inhibition rises from 0.84% to 1.06%.
